Results filed as inconclusive are left out. Entries that show only a call come without a potency. The source made the active and inactive calls. Calls follow the shape of the dose curve; as a rule, active = well fitted curve in the direction sought with a large enough effect; inconclusive = small, poorly fitted or top-dose-only effect, or another doubt; inactive = no such curve, though single readings can be large; an effect the other way counts as inactive or inconclusive.

Chain of Cytochrome P450 2C19 (Homo sapiens) (P33261 whole entry, looked up): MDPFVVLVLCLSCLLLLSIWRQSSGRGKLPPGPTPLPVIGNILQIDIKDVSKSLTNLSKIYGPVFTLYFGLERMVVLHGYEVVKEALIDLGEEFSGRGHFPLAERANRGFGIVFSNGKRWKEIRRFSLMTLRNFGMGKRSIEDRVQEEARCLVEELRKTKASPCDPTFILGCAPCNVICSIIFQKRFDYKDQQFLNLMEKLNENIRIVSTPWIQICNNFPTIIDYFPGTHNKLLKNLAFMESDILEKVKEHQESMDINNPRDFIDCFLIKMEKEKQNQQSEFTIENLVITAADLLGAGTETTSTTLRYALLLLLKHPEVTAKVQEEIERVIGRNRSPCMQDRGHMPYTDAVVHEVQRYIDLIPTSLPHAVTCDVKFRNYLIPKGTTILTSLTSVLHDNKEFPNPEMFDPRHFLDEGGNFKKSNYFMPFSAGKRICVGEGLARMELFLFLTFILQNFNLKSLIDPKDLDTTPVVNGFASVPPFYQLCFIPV

One assay addresses Cytochrome P450 2C19 (Homo sapiens) (UniProt P33261). Nature of the assay: qHTS Assay for Inhibitors and Substrates of Cytochrome P450 2C19 (AID 899). Also: nearly all actives have a fitted effect of over 60% in size. Also: potency is read from the fitted curve at half-maximal effect. The conditions noted are these: recombinant CYP2C19, luciferin-H EGE luminescence; series mostly up to 57.1 µM. In a few lines: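 Human CYP2C19 (5nM) with Luciferin-H EGE at 10uM (its KM) in 50mM KPO4 was preincubated with compound for 10 min at 37C. NADPH regeneration started a 60 min 37C reaction. Luciferin was read by luminescence, normalized to 57uM ketoconazole.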
A general note: In qHTS, concentration-response curves come from the screen itself.
Turning to `COc1ccc2[nH]cc(CCNc3ncnc4ccc(-c5ccc6c(c5)OCO6)cc34)c2c1`, the Potency was 1580 nM (active).
The same measure, in the same setting: as for `COc1cccc(-c2cc(NCCc3c[nH]c4ccc(OC)cc34)ncn2)c1`, the figure is 501 nM (active); as for `COc1ccccc1CNc1ncnc2ccc(-c3ccccc3C#N)cc12`, 7940 nM (active).
With `Cc1ccccc1-c1ccc2ncnc(N(C)C)c2c1`, the Potency was 7940 nM (active).
For `COc1ccc2[nH]cc(CCNc3nc(-c4ccc(C(=O)N(C)C)cc4)nc4ccccc34)c2c1`, the Potency was 3160 nM (active).
On the same count and under the same terms, the figure for `CN(Cc1ccco1)c1ncnc2ccc(-c3ccc4c(c3)OCO4)cc12` is 631 nM (active); for `COc1cc2ccc(=O)oc2cc1O` it is “inactive”; for `CCCCCCCNS(=O)(=O)c1cccc2c(Cl)cccc12` it is 126 nM (active).
As for `CC[C@@]12CCCN3CCc4c(n(c5ccccc45)[C@](O)(C(=O)OC)C1)[C@H]32`, the Potency entry is “inactive”.
Consider `COc1ccc2[nH]cc(CCNc3ncnc4ccc(-c5ccccc5C#N)cc34)c2c1`, for which the Potency is 2000 nM (active).

Test system in a further assay: not listed separately
Nature of the assay: Confirmation and Secondary Assay for Modulators of Hemoglobin Beta Chain Splicing at IVS2 654 locus (AID 910).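 Also: per-well total GFP intensity by laser scanning cytometry after 2-day treatment.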 The conditions noted are these: HeLa EGFP-654 splicing reporter, GFP fluorescence, 48 h; series mostly up to 38.3 µM. The gist of the method:
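HeLa cells stably carrying EGFP interrupted by mutant beta-globin IVS2-654 intron (CMV-driven) were treated with compound for 2 days at 37C; corrected splicing was scored as total peak GFP intensity per well (488 nm excitation, 500-520 nm emission).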
For `O=c1ccc2cc(O)c(O)cc2o1`, the Potency result is “inactive”.
Take `COc1ccc2[nH]cc(CCNc3nc(-c4ccc(C(=O)N(C)C)cc4)nc4ccccc34)c2c1`: the Potency entry is “inactive”.
Same read-out and setting: the entry for `Cc1[nH]ccc2c1[nH]c1cc(=O)ccc12` is “inactive”.
As to `CN(Cc1ccco1)c1ncnc2ccc(-c3ccc4c(c3)OCO4)cc12`, the Potency entry is “inactive”.
On to `NC(Cc1ccc(O)c(O)c1)C(=O)O` (configuration not stated), for which the Potency result was “inactive”.
Still for that read-out and setting: the entry for `COc1cc2ccc(=O)oc2cc1O` is “inactive”; for `COc1ccc2[nH]cc(CCNc3ncnc4ccc(-c5ccccc5C#N)cc34)c2c1` it is “inactive”; for `CC(=O)Oc1ccccc1C(=O)Oc1ccccc1C(=O)O` it is “inactive”.

Test system in another assay: not listed separately
Kind of assay: Confirmation and Secondary Assay for Modulators of Hemoglobin Beta Chain Splicing at IVS2 705 locus (AID 930).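 Also: HeLa cells stably expressing the EGFP-705 splicing reporter; GFP fluorescence per well restored by corrected splicing of the IVS2-705 intron in EGFP.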 The conditions noted are these: HeLa EGFP-705 splicing reporter, GFP fluorescence, 48 h; series mostly up to 38.3 µM. In a few lines: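 HeLa EGFP-705 reporter; 500 cells/well, o/n 37C 5% CO2; cpd 2 d; 488 ex/500-520 em laser scan; total peak GFP intensity/well. Ref: 500 nM […] antisense PNA.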
For the compound `COc1ccc2[nH]cc(CCNc3nc(-c4ccc(C(=O)N(C)C)cc4)nc4ccccc34)c2c1`, the call was inactive.
For `CCCCCC/C=C\CCCCCCCc1cccc(O)c1C(=O)O`, the compound was called inactive.
In the case of `COC(=O)c1c(C)cc(OC(=O)c2c(C)cc(O)c(C=O)c2O)c(C)c1O`, the compound was called inactive.
`Cc1[nH]ccc2c1[nH]c1cc(=O)ccc12`: the result was inactive.
Still for that read-out and setting: the entry for `CN(Cc1ccco1)c1ncnc2ccc(-c3ccc4c(c3)OCO4)cc12` is “inactive”; for `NC(Cc1ccc(O)c(O)c1)C(=O)O` (configuration not stated) it is “inactive”; for `COc1cc2ccc(=O)oc2cc1O` it is “inactive”.
Consider `COc1ccc2[nH]cc(CCNc3ncnc4ccc(-c5ccccc5C#N)cc34)c2c1`, for which the compound was called inactive.
In the case of `CC(=O)Oc1ccccc1C(=O)Oc1ccccc1C(=O)O`, the call was inactive.

Source of the values: PubChem BioAssay (NCATS).
